These results are taken from the supplement of paper PMC10338343.

This assay concerns MIWI (PIWIL1) piRISC loaded with L1MC piRNA (30 nt). In words: pre-steady-state target cleavage rate (min^-1); MIWI and MILI are mouse PIWI proteins and EfPiwi is from a freshwater sponge; tags in brackets are library labels; higher = faster piRNA-guided slicing of the target. The following applies: guide: L1MC piRNA 5'p-UAACUAAAUACUAUGCAAGCUGUAGGUCCU
The procedure: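 Cleave-'n-Seq: a library of target RNAs (target site embedded in constant flanks, ACAGCATTCCGCGTTAGTGATATCCG... 5' flank; DNA-blocked outside the site) at 0.1 nM was incubated with 1 nM active mouse MILI or MIWI piRISC (synthetic 5'-monophosphorylated piRNA guide) with or without 500 nM mouse GTSF1 at 33 °C for 1 min to 16 h. Uncleaved targets were sequenced and normalised to non-target controls, and the pooled three trials were fitted to a burst-and-steady-state model to give the pre-steady-state cleavage rate (min^-1; k3 is constrained to at most 1e-4). Sequence is the target site only; target names encode pairing extent (gX:gY) and contiguous / 1-mismatch / 2-mismatch / bulge geometry. Fits with R² ≤ 0 are excluded.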

Setting [1] is: auxiliary factor: 500 nM mouse GTSF1.
Setting [2] is: auxiliary factor: none (no GTSF1).

± gives the standard deviation. Whole data set: some 8,200 sequences, median “pre-steady-state target cleavage rate” near 0.024, cut for the highest 2% near 1.3. This excerpt belongs to a sample that is enriched for the highest values.

UCCUGGAACAGCUUGCAUAGUUUAUAGUUA: the “pre-steady-state target cleavage rate” value runs as follows: under setting [1], 0.0662 ± 0.011; under setting [2], 0.0101 ± 0.003.

Turning to UCCACCACAGCUUGCAUAGUAUUUAGUUA, the “pre-steady-state target cleavage rate” value by setting is: under setting [1], 0.992 ± 0.035; under setting [2], 0.0505 ± 0.0088.

Turning to UCCACGAUCAGCUUGCAUAGUAUUUAGUAA, the “pre-steady-state target cleavage rate” value under setting [1] worked out at 1.09 ± 0.079 and the “pre-steady-state target cleavage rate” value under setting [2] worked out at 0.0387 ± 0.009.

Take UCGACGAACAGCUUGCAUAGUAUUUAGUAA: the “pre-steady-state target cleavage rate” value under setting [1] amounted to 0.962 ± 0.062 and the “pre-steady-state target cleavage rate” value under setting [2] came out at 0.0577 ± 0.013.

On to UCCUCGAACAGCUUGCAUAGUAUUUAGUAA, for which the “pre-steady-state target cleavage rate” value is 0.982 ± 0.042 under setting [1] and 0.0424 ± 0.008 under setting [2].

Take UCCUGCAACAGCUAGCAUAGUAUUUAGUUA: the “pre-steady-state target cleavage rate” value under setting [1] was found to be 1.12 ± 0.047 and the “pre-steady-state target cleavage rate” value under setting [2] was 0.0185 ± 0.004.

As to UCCACGAUCAGCUUGCAUAGUAUUUAGAAA, the “pre-steady-state target cleavage rate” value is, setting by setting: under setting [1], 0.444 ± 0.044; under setting [2], 0.00814 ± 0.0028.

As for AGGCACCUACAGCUUGCAUAGUAUUUAGUUA, the “pre-steady-state target cleavage rate” value reads like this: under setting [1], 2.18 ± 0.8; under setting [2], 2.2 ± 1.8.

On to UCCUGGAUCAGCUUGCAUACUAUUUUCAAA, for which the “pre-steady-state target cleavage rate” value under setting [1] worked out at 0.00597 ± 0.0043.

Consider UCCUCCUCACAGCUUGCAUAGUAUUUAGUUA, for which the “pre-steady-state target cleavage rate” value came to 1.49 ± 0.064 under setting [1] and 0.0662 ± 0.014 under setting [2].

UCCACCUACAGGUUGCAUAGUAUUUAGUAA: the “pre-steady-state target cleavage rate” value was 0.866 ± 0.1 under setting [1] and 0.0134 ± 0.0028 under setting [2].

With UCCUGCUACAGCUUGCAUAGUAUUUUCAUA, the “pre-steady-state target cleavage rate” value under setting [1] is 0.295 ± 0.055.

Consider AGGACAUACAGCUUGCAUAGUAUUUAGUUA, for which the “pre-steady-state target cleavage rate” value worked out at 1.32 ± 0.055 under setting [1] and 0.0818 ± 0.012 under setting [2].

With ACGGACCUACAGCUUGCAUAGUAUUUAGUUA, the “pre-steady-state target cleavage rate” value under setting [1] was 1.24 ± 0.072 and the “pre-steady-state target cleavage rate” value under setting [2] worked out at 0.0796 ± 0.016.

Consider UGGACCUACACGUUGCAUAGUAUUUAGUAA, for which the “pre-steady-state target cleavage rate” value under setting [1] was found to be 0.575 ± 0.039 and the “pre-steady-state target cleavage rate” value under setting [2] came out at 0.00987 ± 0.0024.

Regarding UGGAGCUACAGCUUGCUUAGUAUUUAGUUA, the “pre-steady-state target cleavage rate” value under setting [1] turned out to be 1.33 ± 0.062 and the “pre-steady-state target cleavage rate” value under setting [2] came out at 0.0391 ± 0.0074.

Take UCCUGGUCACAGCUUGCAUAGUAUUUAGUUA: the “pre-steady-state target cleavage rate” value is, setting by setting: under setting [1], 0.818 ± 0.034; under setting [2], 0.0939 ± 0.022.

With UCCUCCUACAGCUUGCAUAGAAAUUAGUUA, the “pre-steady-state target cleavage rate” value under setting [1] turned out to be 0.169 ± 0.019 and the “pre-steady-state target cleavage rate” value under setting [2] was 0.00268 ± 0.0024.

On to UCGACCUACUGCUUGCAAAGUAUUUAGUUA, for which the “pre-steady-state target cleavage rate” value was 1.33 ± 0.037 under setting [1] and 0.051 ± 0.01 under setting [2].

For AGGACCUACAGCCUGCAUAGUAUUUAGUUA, the “pre-steady-state target cleavage rate” value under setting [1] is 1.51 ± 0.063 and the “pre-steady-state target cleavage rate” value under setting [2] amounted to 0.0892 ± 0.017.

Turning to UCCUGCAACAGGUUGCAUAGUAUUUAGUUA, the “pre-steady-state target cleavage rate” value is, setting by setting: under setting [1], 1.11 ± 0.085; under setting [2], 0.0208 ± 0.0052.

With UCCACCUACAGCUUGCAUAGUUUUUUCAAA, the “pre-steady-state target cleavage rate” value under setting [1] worked out at 0.144 ± 0.028.

As to UCCUGGUACAGCUUGCAAAGUAUUAAGUUA, the “pre-steady-state target cleavage rate” value under setting [1] came to 0.35 ± 0.049 and the “pre-steady-state target cleavage rate” value under setting [2] worked out at 0.0147 ± 0.0043.

Regarding UCCACCUACAGCUUGAAUAGUAUUUAGUUA, the “pre-steady-state target cleavage rate” value runs as follows: under setting [1], 1.01 ± 0.035; under setting [2], 0.0277 ± 0.0053.

On to UCCUCCUACGCUUGCAUAGUAUUUAGUUA, for which the “pre-steady-state target cleavage rate” value reads like this: under setting [1], 1.24 ± 0.045; under setting [2], 0.0478 ± 0.0094.

For the sequence UCCUGCUACAGCUUGCUUAGUAUUUAGUUA, the “pre-steady-state target cleavage rate” value by setting is: under setting [1], 0.987 ± 0.056; under setting [2], 0.0337 ± 0.008.

For AGGACCUACUGCUUGCAUAGUAUUUAGUAA, the “pre-steady-state target cleavage rate” value came to 0.861 ± 0.077 under setting [1] and 0.0651 ± 0.012 under setting [2].

On to UCCUGGAACAGGUUGCAUAGUUUUUAGUUA, for which the “pre-steady-state target cleavage rate” value is, setting by setting: under setting [1], 0.167 ± 0.016; under setting [2], 0.0162 ± 0.0044.

With UCGACCUUGUGCUUGCAUAGUAUUUAGUUA, the “pre-steady-state target cleavage rate” value is 0.871 ± 0.038 under setting [1] and 0.0513 ± 0.0098 under setting [2].

With AGCACCUACAGCUUGCAUAGUAUUUAGUUA, the “pre-steady-state target cleavage rate” value under setting [1] is 1.19 ± 0.16 and the “pre-steady-state target cleavage rate” value under setting [2] was determined as 0.246 ± 0.073.

Turning to UCCUGGAUCAGCUUGCAUACUAUUAAGUUA, the “pre-steady-state target cleavage rate” value under setting [1] is 0.101 ± 0.015 and the “pre-steady-state target cleavage rate” value under setting [2] came to 0.00664 ± 0.0024.

For UGGACCUUCAGCUUGGAUAGUAUUUAGUUA, the “pre-steady-state target cleavage rate” value was 1.59 ± 0.068 under setting [1] and 0.0597 ± 0.011 under setting [2].

Take UGGACCUACAGCUUGCAUAGUAUUUAGCUUA: the “pre-steady-state target cleavage rate” value came to 0.316 ± 0.023 under setting [1] and 0.0288 ± 0.0059 under setting [2].

ACGACCUACAGCUUGCUUAGUAUUUAGUUA: the “pre-steady-state target cleavage rate” value came out at 1.57 ± 0.074 under setting [1] and 0.0527 ± 0.013 under setting [2].

UCCUCCCACAGCUUGCAUAGUAUUUAGUUA: the “pre-steady-state target cleavage rate” value was found to be 1.15 ± 0.04 under setting [1] and 0.0641 ± 0.012 under setting [2].

In the case of UCCUGGAUCAGCUUGCAUAGUAUUAAGAUA, the “pre-steady-state target cleavage rate” value under setting [1] stood at 0.265 ± 0.05 and the “pre-steady-state target cleavage rate” value under setting [2] was 0.00645 ± 0.0033.

As to UGGAGCUACAGCAUGCAUAGUAUUUAGUUA, the “pre-steady-state target cleavage rate” value runs as follows: under setting [1], 1.14 ± 0.042; under setting [2], 0.0429 ± 0.0078.

On to ACGACGUACAGCUUGCAUAGUAUUUAGUUA, for which the “pre-steady-state target cleavage rate” value is, setting by setting: under setting [1], 1.55 ± 0.071; under setting [2], 0.077 ± 0.013.

UCCUGCUACAGCUUGCGUAGUAUUUAGUUA: the “pre-steady-state target cleavage rate” value came out at 0.806 ± 0.044 under setting [1] and 0.0172 ± 0.0034 under setting [2].

On to UCCUCCAACAGCUUGCAAAGUAUUUAGUUA, for which the “pre-steady-state target cleavage rate” value under setting [1] amounted to 1.16 ± 0.043 and the “pre-steady-state target cleavage rate” value under setting [2] was 0.0397 ± 0.0099.

As to AGGACCUACACGAUGCAUAGUAUUUACAAA, the “pre-steady-state target cleavage rate” value under setting [1] stood at 0.19 ± 0.025.

Take UCGACCUAGAGCUUGCUUAGUAUUUAGUUA: the “pre-steady-state target cleavage rate” value is 1.34 ± 0.048 under setting [1] and 0.0282 ± 0.0063 under setting [2].

Regarding UCGACCCUACAGCUUGCAUAGUAUUUAGUUA, the “pre-steady-state target cleavage rate” value reads like this: under setting [1], 1.33 ± 0.061; under setting [2], 0.0734 ± 0.012.

UCCUCGUACAGCUUGCUUAGUAUUUAGUUA: the “pre-steady-state target cleavage rate” value under setting [1] was found to be 1.51 ± 0.069 and the “pre-steady-state target cleavage rate” value under setting [2] was 0.0419 ± 0.0089.

UGGACCUACAGGUUGGAUAGUAUUUAGUUA: the “pre-steady-state target cleavage rate” value under setting [1] came out at 1.33 ± 0.091 and the “pre-steady-state target cleavage rate” value under setting [2] turned out to be 0.0484 ± 0.0079.

In the case of AGGCCCUACAGCUUGCAUAGUAUUUAGUUA, the “pre-steady-state target cleavage rate” value by setting is: under setting [1], 1.15 ± 0.058; under setting [2], 0.115 ± 0.018.

As to UCGACCUUCAGCUUGCUUAGUAUUUAGUUA, the “pre-steady-state target cleavage rate” value by setting is: under setting [1], 1.33 ± 0.05; under setting [2], 0.0363 ± 0.0088.

For AGGACCUACAGCUUUGCAUAGUAUUUAGUUA, the “pre-steady-state target cleavage rate” value under setting [1] is 1.2 ± 0.066 and the “pre-steady-state target cleavage rate” value under setting [2] was determined as 0.0552 ± 0.012.

In the case of UCCUGGAUGAGCUAGCAUAGUAUAUAGUUA, the “pre-steady-state target cleavage rate” value turned out to be 0.194 ± 0.031 under setting [1] and 0.00454 ± 0.0041 under setting [2].

As to UCGACCAACUGCUUGCAUAGUAUUUAGUUA, the “pre-steady-state target cleavage rate” value worked out at 1.43 ± 0.041 under setting [1] and 0.0724 ± 0.012 under setting [2].

Regarding UCCUCGUACAGCUUGCAUAGUUUUUAGUUA, the “pre-steady-state target cleavage rate” value by setting is: under setting [1], 0.478 ± 0.013; under setting [2], 0.0475 ± 0.011.

As for UCCAACUACAGCUUGCAUAGUAUUUAGUUA, the “pre-steady-state target cleavage rate” value by setting is: under setting [1], 0.646 ± 0.038; under setting [2], 0.0478 ± 0.0076.

Consider UCCUGGAUGAGCUUGCAUAGUAAUUAGAUA, for which the “pre-steady-state target cleavage rate” value under setting [1] was determined as 0.136 ± 0.034 and the “pre-steady-state target cleavage rate” value under setting [2] came to 0.00679 ± 0.0036.

As for UCCUGGAUGUCCUUGCAUAGUUUUUACUUA, the “pre-steady-state target cleavage rate” value under setting [1] came out at 0.00583 ± 0.0041.

Take UCCACCUACUCGUUGCAUAGUAUUUAGUAA: the “pre-steady-state target cleavage rate” value under setting [1] is 0.406 ± 0.031 and the “pre-steady-state target cleavage rate” value under setting [2] is 0.00745 ± 0.0019.

As to UCCUGGAACAGCUUGCAUACAAUUUAGUUA, the “pre-steady-state target cleavage rate” value under setting [1] amounted to 0.0117 ± 0.0047.

In the case of AGGACCUACAGCUUGCAUAGUAUUUUCUUA, the “pre-steady-state target cleavage rate” value reads like this: under setting [1], 0.33 ± 0.049; under setting [2], 0.03 ± 0.0093.

For the sequence UCCUGGUACAGCUUGCAUAGUAUUUGGUUA, the “pre-steady-state target cleavage rate” value under setting [1] came out at 0.449 ± 0.037 and the “pre-steady-state target cleavage rate” value under setting [2] is 0.0417 ± 0.0074.

As for UCCUGGUAGACCUUGCAUAGUAUUUAGUUA, the “pre-steady-state target cleavage rate” value was found to be 0.46 ± 0.042 under setting [1] and 0.00968 ± 0.0029 under setting [2].
